Reference: PubChem BioAssay (Tox21)
Several values for one entry are separate records, joined by “and”; a condition that tells them apart may be missing. Equal entries are not always repeated. Records with an inconclusive call do not appear. Some structures have more than one record in an assay (separate samples or runs), and their calls can disagree. Activity calls are given as the source filed them. Unless noted, calls come from the whole dose curve; as a rule, active = well fitted curve in the direction sought with a large enough effect in the repeat runs; inconclusive = weak or mixed curves; inactive = no such curve, though single readings can be large; an effect the other way counts as inactive or inconclusive.

Tests used:
[1] = qHTS assay to identify small molecule antagonists of the androgen receptor (AR) signaling pathway using the MDA cell line in the presence of 0.5 nM R1881 - cell viability counter screen (AID 1259242); note: nearly all actives have a fitted effect of over 45% in size; note: potency is the fitted concentration of half-maximal effect
Method in brief: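 Fluorescence from CellTiter-Fluor, which reports protease activity of live cells, was read 30 min after reagent addition to MDA-kb2 cells that had been incubated 16 hr with compound and 0.5 nM R1881.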

[2] = target: Estrogen receptor (Homo sapiens) (UniProt P03372); experiment: qHTS assay to identify small molecule antagonists of the estrogen receptor alpha (ER-alpha) signaling pathway using the BG1 cell line in the presence of 0.1 nM 17-beta-estradiol (AID 1259244); note: nearly all actives have a fitted effect of over 50% in size; note: potency is the fitted concentration of half-maximal effect
Chain of Estrogen receptor (Homo sapiens) (P03372 whole entry, looked up): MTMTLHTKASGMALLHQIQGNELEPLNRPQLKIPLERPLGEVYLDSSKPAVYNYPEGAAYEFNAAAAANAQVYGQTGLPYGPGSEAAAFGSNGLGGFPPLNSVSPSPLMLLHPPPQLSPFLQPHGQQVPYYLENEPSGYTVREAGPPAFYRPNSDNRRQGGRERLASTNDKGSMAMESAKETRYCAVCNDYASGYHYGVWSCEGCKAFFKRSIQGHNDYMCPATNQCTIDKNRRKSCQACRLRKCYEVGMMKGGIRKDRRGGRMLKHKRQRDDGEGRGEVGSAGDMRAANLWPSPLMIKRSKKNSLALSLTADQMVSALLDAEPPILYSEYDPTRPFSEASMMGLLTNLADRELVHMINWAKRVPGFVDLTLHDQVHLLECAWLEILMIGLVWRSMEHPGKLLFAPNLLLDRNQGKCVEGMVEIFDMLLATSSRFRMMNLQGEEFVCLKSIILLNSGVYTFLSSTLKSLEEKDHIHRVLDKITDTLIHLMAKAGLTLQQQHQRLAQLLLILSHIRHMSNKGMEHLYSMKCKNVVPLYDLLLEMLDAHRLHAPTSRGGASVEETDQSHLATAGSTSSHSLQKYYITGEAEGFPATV
Method in brief: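 Quantitative high-throughput screen in VM7Luc4E2 cells: compound plus 0.1 nM E2 (final), 22 h, 37C, 5% CO2; ONE-Glo added, 30 min room temperature, luminescence measured.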

[3] = qHTS assay to identify small molecule HDAC inhibitors (AID 1259364); note: nearly all actives have a fitted effect of over 45% in size; note: potency is the fitted concentration of half-maximal effect
Method in brief: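 Endogenous HDAC class I/II activity was measured in wild-type HCT-116 cells by HDAC-Glo luminescence after 2 h compound treatment.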

[4] = qHTS assay to identify small molecule HDAC inhibitors - cell viability counter screen (AID 1259365); note: series mostly up to about 92 µM; nearly all actives have a fitted effect of over 50% in size
Method in brief: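 Wild-type HCT-116 cells, 1,500/well, cultured overnight, then compound-treated 2 h at 37 C. Viability measured as ATP luminescence with CellTiter-Glo after 30 min at room temperature.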

[5] = qHTS assay to identify small molecule agonists of the sonic hedgehog signaling (Shh) pathway - cell viability counter screen (AID 1259366); note: nearly all actives have a fitted effect of over 50% in size; note: potency is the fitted concentration of half-maximal effect
Method in brief: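 NIH/3T3-derived Gli1-Luc reporter cells, 2,000 per well, received compound after 4 h and were treated about 23 h at 37C. Viability measured in the same wells by CellTiter-Fluor fluorescence after 1 h.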

[6] = qHTS assay to identify small molecule antagonists of the sonic hedgehog signaling (Shh) pathway - cell viability counter screen (AID 1259367); note: nearly all actives have a fitted effect of over 55% in size
Method in brief: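 NIH/3T3-derived Gli1-Luc reporter cells (2,000 per well) rested 4 hr at 37 C, then received DMSO compounds plus conditioned medium. After 23 hr of treatment, CellTiter-Fluor was added for 1 hr at 37C and fluorescence read.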

[7] = qHTS assay to identify small molecule agonists of the sonic hedgehog signaling (Shh) pathway (AID 1259368; calls by dose curve;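 note: NIH/3T3-derived 3T3Gli1-Luc cells carrying a stable Gli1-driven firefly luciferase reporter; series mostly up to about 92 µM; nearly all actives have a fitted effect of over 15% in size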)
Method in brief: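 Luminescent signal was taken as a measure of Gli1-controlled luciferase expression in stably transfected NIH/3T3-derived cells that had been treated for 24 hr with compounds delivered in DMSO.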

[8] = qHTS assay to identify small molecule antagonists of the sonic hedgehog signaling (Shh) pathway (AID 1259369; calls by dose curve; note: nearly all actives have a fitted effect of over 45% in size; note: potency is the fitted concentration of half-maximal effect)
Method in brief: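 Screening used 3T3Gli1-Luc cells at 2,000 per well, compounds delivered in DMSO, and conditioned medium as agonist stimulus; plates incubated 24hr at 37 C and 5% CO2 before a 30min luciferase step.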

[9] = qHTS assay to identify small molecule phospholipidosis (PLD) inducers (AID 1259344; active = well fitted curve in the direction sought with a large enough effect; an effect the other way counts as inactive or inconclusive)
Method in brief: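 HepG2 cells on collagen I, attached 4 h at 37 C, were co-treated with compound and LipidTOX Red dye for 24 h at 37 C, then fixed with paraformaldehyde plus Hoechst 33342 and imaged by high-content microscopy for phospholipid accumulation.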

Measured: Potency

c1ccc2c(c1)[nH]c1cnccc12
not listed: [8] | [9]
inactive: all other assays above

O=c1[nH]c2ccccc2n1C1CCN(CCCC(c2ccc(F)cc2)c2ccc(F)cc2)CC1
inactive: [3] | [4] | [6] | [7]
54.5 µM (active) and inactive: [1]
active: [2] 48.6 µM | [5] 27.3 µM

CC(=[OH+])/C=C(/C)[O-].CC(=[OH+])/C=C(\C)[O-].CC(=[OH+])/C=C(\C)[O-].[Al]
not listed: [7] | [9]
inactive: all other assays above

COC(=O)N(C(=O)N1COC2(C(=O)OC)Cc3cc(Cl)ccc3C2=N1)c1ccc(OC(F)(F)F)cc1 (stereo unspecified)
not listed: [8] | [9]
inactive: all other assays above

CN(C)C1CSSSC1
not listed: [6] | [8] | [9]
inactive: all other assays above

Cc1cc(C)c(C2=C(OC(=O)CC(C)(C)C)C3(CCCC3)OC2=O)c(C)c1
not listed: [8] | [9]
inactive: all other assays above

CCCN(CCC)CCc1c[nH]c2ccccc12
active: [8] 67.7 µM
not listed: [9]
inactive: all other assays above

CC(c1ccc(O)cc1)c1ccc(O)cc1
inactive and 61.1 µM (active): [5]
22.8 µM (active) and inactive: [8]
not listed: [9]
inactive: all other assays above

CCN(CC)C(=S)[S-].CCN(CC)C(=S)[S-].[Zn+2]
inactive: [1] | [4] | [7]
active: [2] 1.08 µM | [3] 34.1 µM | [5] 1.21 µM | [8] 0.481 µM

CCOP(=S)(OCC)SCCS(=O)(=O)CC
inactive: [1] | [2] | [3] | [4]

Oc1ccc(C(=C(Cl)Cl)c2ccc(O)cc2)cc1
active: [2] 61 µM | [8] 9.67 µM
not listed: [9]
inactive: all other assays above

Cc1cc(C)cc(OP(=O)(Oc2cc(C)cc(C)c2)Oc2cc(C)cc(C)c2)c1
not listed: [9]
inactive: all other assays above

FC(F)(F)c1cccc(C2=CCN(CCc3ccc4ccccc4c3)CC2)c1
not listed: [2]
inactive: all other assays above

CC(C)(C)c1ccc(CSc2cnn(C(C)(C)C)c(=O)c2Cl)cc1
active: [1] 68.6 nM | [2] 0.0154 µM
inactive: [4] | [5] | [6] | [7]

C[C@]12CC[C@@H]3c4ccc(OC(=O)N(CCCl)CCCl)cc4CC[C@H]3[C@@H]1CC[C@@H]2O
not listed: [2]
inactive: all other assays above

C1CCC2CCCCC2C1 (stereo unspecified)
not listed: [2] | [8] | [9]
inactive: all other assays above

CCCCCCCCCCBr
not listed: [3] | [7] | [9]
inactive: all other assays above

CC(C)(C)c1cc([N+](=O)[O-])cc(C(C)(C)C)c1O
active: [1] 13700 nM | [2] 6.11 µM | [8] 3.06 µM
inactive: [3] | [4] | [5] | [7]

Nc1ccccc1C(=O)OC/C=C/c1ccccc1
not listed: [3] | [7] | [9]
inactive: all other assays above
